Measured values as given in ChEMBL document CHEMBL1961873, “Compounds: GSK PKIS; Assays: Nanosyn kinase panel” (2012).

Legend:
[1] = molecular target: Dual specificity protein kinase CLK3 (Homo sapiens) (UniProt P49761); settings: at 1 µM;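 also: each value is the mean inhibition of CLK3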
[2] = molecular target: Dual specificity tyrosine-phosphorylation-regulated kinase 1A (Homo sapiens) (UniProt Q13627); settings: at 0.1 µM
[3] = molecular target: Dual specificity tyrosine-phosphorylation-regulated kinase 1A (Homo sapiens) (UniProt Q13627); settings: at 1 µM
[4] = molecular target: Dual specificity tyrosine-phosphorylation-regulated kinase 1B (Homo sapiens) (UniProt Q9Y463); settings: at 0.1 µM
Chain of Dual specificity tyrosine-phosphorylation-regulated kinase 1B (Homo sapiens) (Q9Y463 whole entry, looked up): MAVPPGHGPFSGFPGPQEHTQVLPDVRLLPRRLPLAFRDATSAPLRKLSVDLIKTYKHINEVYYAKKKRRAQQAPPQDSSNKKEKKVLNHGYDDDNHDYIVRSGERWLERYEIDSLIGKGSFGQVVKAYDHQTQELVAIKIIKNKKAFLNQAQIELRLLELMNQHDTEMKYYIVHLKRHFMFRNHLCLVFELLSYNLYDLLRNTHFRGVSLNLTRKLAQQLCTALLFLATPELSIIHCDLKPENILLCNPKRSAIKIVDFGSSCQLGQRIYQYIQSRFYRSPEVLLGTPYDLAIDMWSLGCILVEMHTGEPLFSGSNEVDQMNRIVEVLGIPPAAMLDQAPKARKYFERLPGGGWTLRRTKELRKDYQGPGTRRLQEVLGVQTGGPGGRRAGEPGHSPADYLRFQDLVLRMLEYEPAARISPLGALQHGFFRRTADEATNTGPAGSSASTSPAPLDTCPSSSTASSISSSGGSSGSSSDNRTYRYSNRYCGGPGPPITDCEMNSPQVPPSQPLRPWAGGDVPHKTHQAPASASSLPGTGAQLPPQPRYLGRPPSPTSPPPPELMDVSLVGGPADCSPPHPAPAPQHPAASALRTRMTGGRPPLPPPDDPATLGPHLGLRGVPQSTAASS

[5] = molecular target: Dual specificity tyrosine-phosphorylation-regulated kinase 1B (Homo sapiens) (UniProt Q9Y463); settings: at 1 µM
[6] = molecular target: T1, Dual specificity tyrosine-phosphorylation-regulated kinase 2 (Homo sapiens) (UniProt Q92630); settings: at 0.1 µM
T1 sequence (whole entry): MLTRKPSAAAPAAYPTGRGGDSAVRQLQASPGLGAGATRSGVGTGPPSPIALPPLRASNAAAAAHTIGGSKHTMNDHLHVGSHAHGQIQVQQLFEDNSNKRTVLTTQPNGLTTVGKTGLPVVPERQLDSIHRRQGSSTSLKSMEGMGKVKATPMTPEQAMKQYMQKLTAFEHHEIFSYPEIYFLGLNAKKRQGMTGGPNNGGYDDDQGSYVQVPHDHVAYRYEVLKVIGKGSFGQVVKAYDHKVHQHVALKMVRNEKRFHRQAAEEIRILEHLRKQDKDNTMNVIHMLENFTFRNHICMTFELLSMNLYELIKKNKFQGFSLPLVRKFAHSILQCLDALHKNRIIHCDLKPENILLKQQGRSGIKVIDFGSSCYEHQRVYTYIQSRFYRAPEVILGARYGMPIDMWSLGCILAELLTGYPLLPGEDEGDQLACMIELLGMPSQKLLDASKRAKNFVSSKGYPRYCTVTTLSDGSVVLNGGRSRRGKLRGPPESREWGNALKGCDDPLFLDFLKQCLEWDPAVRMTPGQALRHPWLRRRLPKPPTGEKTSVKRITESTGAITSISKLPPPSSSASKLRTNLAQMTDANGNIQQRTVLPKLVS

[7] = molecular target: T1, Dual specificity tyrosine-phosphorylation-regulated kinase 2 (Homo sapiens); settings: at 1 µM
[8] = molecular target: Glycogen synthase kinase-3 alpha (Homo sapiens) (UniProt P49840); settings: at 0.1 µM
Chain of Glycogen synthase kinase-3 alpha (Homo sapiens) (P49840 2-483 limits assumed): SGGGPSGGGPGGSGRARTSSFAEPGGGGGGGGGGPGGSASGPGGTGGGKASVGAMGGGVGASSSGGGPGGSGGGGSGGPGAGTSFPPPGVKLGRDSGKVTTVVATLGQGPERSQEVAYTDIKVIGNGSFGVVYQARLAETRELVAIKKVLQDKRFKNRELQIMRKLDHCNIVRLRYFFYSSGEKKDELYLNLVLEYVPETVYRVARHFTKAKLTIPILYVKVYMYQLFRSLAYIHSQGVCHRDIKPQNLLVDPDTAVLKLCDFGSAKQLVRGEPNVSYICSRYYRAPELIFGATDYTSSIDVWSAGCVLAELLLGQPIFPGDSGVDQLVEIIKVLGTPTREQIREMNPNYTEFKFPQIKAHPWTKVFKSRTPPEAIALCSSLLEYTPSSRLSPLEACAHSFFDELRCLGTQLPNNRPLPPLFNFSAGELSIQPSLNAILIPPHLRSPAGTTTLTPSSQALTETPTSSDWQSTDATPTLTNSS

[9] = molecular target: Glycogen synthase kinase-3 alpha (Homo sapiens) (UniProt P49840); settings: at 1 µM
[10] = molecular target: Glycogen synthase kinase-3 beta (Homo sapiens) (UniProt P49841); settings: at 0.1 µM
Chain of Glycogen synthase kinase-3 beta (Homo sapiens) (P49841 whole entry, looked up): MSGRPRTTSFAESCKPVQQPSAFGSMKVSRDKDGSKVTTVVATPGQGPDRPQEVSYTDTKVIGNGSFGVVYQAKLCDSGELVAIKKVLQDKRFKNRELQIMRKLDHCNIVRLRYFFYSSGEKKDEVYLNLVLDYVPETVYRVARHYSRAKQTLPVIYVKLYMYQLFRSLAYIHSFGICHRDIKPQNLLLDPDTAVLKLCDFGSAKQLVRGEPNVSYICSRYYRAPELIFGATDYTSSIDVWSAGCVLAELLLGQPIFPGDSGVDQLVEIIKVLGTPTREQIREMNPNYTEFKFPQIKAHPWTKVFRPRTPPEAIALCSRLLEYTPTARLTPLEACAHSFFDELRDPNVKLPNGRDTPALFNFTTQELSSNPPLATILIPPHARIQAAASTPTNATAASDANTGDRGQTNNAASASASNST

[11] = molecular target: Glycogen synthase kinase-3 beta (Homo sapiens) (UniProt P49841); settings: at 1 µM
[12] = molecular target: Homeodomain-interacting protein kinase 1 (Homo sapiens) (UniProt Q86Z02); settings: at 0.1 µM
Chain of Homeodomain-interacting protein kinase 1 (Homo sapiens) (Q86Z02 whole entry, looked up): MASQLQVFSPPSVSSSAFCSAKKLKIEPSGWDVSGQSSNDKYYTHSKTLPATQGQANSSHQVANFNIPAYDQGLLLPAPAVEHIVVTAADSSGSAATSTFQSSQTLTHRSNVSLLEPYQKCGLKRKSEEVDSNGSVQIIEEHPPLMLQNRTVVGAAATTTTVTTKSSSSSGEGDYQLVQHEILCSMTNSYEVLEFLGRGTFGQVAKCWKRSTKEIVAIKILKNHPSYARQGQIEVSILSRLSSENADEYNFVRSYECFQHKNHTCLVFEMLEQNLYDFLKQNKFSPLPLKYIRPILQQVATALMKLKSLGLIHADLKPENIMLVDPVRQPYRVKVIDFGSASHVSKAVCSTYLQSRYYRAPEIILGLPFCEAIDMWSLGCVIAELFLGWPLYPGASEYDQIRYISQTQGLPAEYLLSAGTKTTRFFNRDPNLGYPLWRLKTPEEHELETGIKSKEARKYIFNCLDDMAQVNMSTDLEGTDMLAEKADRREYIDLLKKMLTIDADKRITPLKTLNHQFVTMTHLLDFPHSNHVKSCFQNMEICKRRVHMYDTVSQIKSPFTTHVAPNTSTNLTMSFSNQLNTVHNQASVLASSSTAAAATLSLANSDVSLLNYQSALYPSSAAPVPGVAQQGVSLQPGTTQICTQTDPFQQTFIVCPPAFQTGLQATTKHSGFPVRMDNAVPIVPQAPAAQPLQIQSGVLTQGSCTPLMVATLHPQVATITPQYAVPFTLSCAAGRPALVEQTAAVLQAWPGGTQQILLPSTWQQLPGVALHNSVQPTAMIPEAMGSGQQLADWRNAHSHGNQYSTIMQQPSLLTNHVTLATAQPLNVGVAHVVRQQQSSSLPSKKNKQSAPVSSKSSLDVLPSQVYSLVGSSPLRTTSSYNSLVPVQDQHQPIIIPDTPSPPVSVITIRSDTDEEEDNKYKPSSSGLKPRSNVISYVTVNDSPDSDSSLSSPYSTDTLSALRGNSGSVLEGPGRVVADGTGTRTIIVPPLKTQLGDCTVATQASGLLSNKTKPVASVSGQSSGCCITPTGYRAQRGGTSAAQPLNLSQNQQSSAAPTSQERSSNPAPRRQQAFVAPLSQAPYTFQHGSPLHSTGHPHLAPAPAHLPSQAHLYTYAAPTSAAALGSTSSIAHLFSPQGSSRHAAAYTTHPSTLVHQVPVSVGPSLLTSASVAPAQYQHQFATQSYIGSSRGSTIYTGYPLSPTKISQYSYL

[13] = molecular target: Homeodomain-interacting protein kinase 1 (Homo sapiens) (UniProt Q86Z02); settings: at 1 µM
[14] = molecular target: T2, Homeodomain-interacting protein kinase 4 (Homo sapiens) (UniProt Q8NE63); settings: at 0.1 µM
T2 sequence (whole entry): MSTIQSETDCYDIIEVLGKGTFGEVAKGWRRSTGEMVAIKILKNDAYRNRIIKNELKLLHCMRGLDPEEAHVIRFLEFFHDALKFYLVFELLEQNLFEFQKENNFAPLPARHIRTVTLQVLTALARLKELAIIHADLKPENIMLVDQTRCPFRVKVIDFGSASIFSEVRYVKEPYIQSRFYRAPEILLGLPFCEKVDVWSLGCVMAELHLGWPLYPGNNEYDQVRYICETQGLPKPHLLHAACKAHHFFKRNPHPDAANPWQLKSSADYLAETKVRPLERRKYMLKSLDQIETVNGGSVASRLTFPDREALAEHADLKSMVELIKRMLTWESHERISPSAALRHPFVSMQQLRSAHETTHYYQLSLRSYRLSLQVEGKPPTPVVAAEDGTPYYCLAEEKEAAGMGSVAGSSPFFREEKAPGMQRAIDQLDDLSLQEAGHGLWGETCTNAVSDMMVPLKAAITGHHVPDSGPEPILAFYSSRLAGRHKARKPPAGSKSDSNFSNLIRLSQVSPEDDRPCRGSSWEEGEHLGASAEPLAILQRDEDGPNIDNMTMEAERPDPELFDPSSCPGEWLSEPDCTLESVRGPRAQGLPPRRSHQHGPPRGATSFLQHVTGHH

[15] = molecular target: T2, Homeodomain-interacting protein kinase 4 (Homo sapiens); settings: at 1 µM
[16] = molecular target: Mitogen-activated protein kinase 9 (Homo sapiens) (UniProt P45984); settings: at 0.1 µM
Chain of Mitogen-activated protein kinase 9 (Homo sapiens) (P45984 whole entry, looked up): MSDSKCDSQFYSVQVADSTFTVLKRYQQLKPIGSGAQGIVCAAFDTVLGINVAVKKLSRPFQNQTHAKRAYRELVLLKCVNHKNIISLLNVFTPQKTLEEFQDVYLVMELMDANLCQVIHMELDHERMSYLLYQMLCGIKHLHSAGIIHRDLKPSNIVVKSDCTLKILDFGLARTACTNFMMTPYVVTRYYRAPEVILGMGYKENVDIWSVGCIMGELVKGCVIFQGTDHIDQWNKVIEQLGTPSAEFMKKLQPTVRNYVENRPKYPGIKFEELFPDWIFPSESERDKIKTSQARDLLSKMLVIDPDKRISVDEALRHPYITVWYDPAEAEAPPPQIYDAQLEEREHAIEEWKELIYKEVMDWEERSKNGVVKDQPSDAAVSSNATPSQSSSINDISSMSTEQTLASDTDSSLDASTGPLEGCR

[17] = molecular target: Mitogen-activated protein kinase 9 (Homo sapiens) (UniProt P45984); settings: at 1 µM
[18] = molecular target: Mitogen-activated protein kinase 1 (Homo sapiens) (UniProt P28482); settings: at 0.1 µM
Chain of Mitogen-activated protein kinase 1 (Homo sapiens) (P28482 whole entry): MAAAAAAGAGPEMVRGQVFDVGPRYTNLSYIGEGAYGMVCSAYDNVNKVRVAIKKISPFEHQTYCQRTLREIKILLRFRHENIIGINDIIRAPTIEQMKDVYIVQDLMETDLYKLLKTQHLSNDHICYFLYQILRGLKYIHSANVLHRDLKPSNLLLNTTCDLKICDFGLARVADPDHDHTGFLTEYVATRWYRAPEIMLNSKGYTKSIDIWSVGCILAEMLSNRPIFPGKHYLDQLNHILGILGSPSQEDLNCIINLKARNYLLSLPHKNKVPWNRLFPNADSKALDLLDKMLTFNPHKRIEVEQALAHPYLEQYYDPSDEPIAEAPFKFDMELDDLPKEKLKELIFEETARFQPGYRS

[19] = molecular target: Mitogen-activated protein kinase 1 (Homo sapiens) (UniProt P28482); settings: at 1 µM
[20] = molecular target: Mitogen-activated protein kinase 3 (Homo sapiens) (UniProt P27361); settings: at 0.1 µM;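 also: each value is a mean inhibition figure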
Chain of Mitogen-activated protein kinase 3 (Homo sapiens) (P27361 whole entry): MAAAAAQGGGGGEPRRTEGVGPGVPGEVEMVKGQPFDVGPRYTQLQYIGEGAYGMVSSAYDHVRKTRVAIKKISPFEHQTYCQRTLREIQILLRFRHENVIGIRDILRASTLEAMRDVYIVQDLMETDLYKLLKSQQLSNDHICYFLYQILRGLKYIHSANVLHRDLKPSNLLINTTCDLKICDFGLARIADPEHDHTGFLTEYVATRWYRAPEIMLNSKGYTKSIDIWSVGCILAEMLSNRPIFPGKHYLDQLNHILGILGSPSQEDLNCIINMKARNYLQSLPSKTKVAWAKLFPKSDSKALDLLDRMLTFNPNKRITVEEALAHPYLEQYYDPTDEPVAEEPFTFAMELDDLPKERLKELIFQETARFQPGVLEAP

Chain of Dual specificity protein kinase CLK3 (Homo sapiens) (P49761 whole entry, looked up): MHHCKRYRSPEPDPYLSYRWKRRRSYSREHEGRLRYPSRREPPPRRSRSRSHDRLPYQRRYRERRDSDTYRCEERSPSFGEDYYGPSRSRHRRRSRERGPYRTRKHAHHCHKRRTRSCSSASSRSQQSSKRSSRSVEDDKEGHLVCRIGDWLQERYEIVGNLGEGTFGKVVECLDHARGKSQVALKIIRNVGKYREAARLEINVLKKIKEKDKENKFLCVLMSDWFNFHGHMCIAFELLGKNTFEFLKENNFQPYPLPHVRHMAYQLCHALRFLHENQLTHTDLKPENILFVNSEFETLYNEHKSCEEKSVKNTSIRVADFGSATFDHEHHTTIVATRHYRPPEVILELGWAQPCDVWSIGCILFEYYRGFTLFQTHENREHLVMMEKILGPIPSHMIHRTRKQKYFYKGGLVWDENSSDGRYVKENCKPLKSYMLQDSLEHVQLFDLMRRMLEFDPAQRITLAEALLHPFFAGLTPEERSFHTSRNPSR

SMILES	inhibition [1] [%]	inhibition [2] [%]	inhibition [3] [%]	inhibition [4] [%]	inhibition [5] [%]	inhibition [6] [%]	inhibition [7] [%]	inhibition [8] [%]	inhibition [9] [%]	inhibition [10] [%]	inhibition [11] [%]	inhibition [12] [%]	inhibition [13] [%]	inhibition [14] [%]	inhibition [15] [%]	inhibition [16] [%]	inhibition [17] [%]	inhibition [18] [%]	inhibition [19] [%]	inhibition [20] [%]
COc1cc(Nc2nccc(Nc3ccc4c(C)n[nH]c4c3)n2)cc(OC)c1OC	6.44	0.88	7.54	2.83	5.43	1.95	4.25	2.79	17.3	2.73	16.1	-0.29	1.88	1.59	3.91	2.22	13.6	0.66	3.16	1.57
NC(=O)c1sc(-n2cnc3ccc(C(F)(F)F)cc32)cc1OCc1ccccc1Br	4.85	2.74	8.54	-0.4	2.27	2.93	4.03	1.26	7.48	-0.61	3.8	0.1	2.51	1.27	4.18	3.06	5.5	2.67	4.49	3.25
CNC(=O)c1cncc(/C=C/c2ccccc2Cl)c1	0.64	-0.68	0.12	-0.37	0.88	1.32	1.49	3.11	8.27	3.39	10	1.58	2.44	0.63	1.63	-1.14	-1.36	0.37	-1.68	0.99
CCNC(=O)O[C@H]1CN[C@H](C#Cc2cc3ncnc(Nc4ccc(OCc5cccc(F)c5)c(Cl)c4)c3s2)C1	2.52	1.66	3.98	0.74	1.59	3.13	5.14	3.4	9.61	2.01	8.04	2.47	5.41	2.15	0.62	1.6	4.37	1.5	2.66	0.46
COc1cccc(-n2ncc3c(N/N=C/c4ccc(F)cc4)ncnc32)c1	6.29	6.93	24.2	4.09	16.3	5.25	18.8	64	87.7	54.6	83	11.9	27.1	9.35	20.9	1.94	4.28	5.5	2.32	2.41
CC(=O)Nc1cccc(C#Cc2cncnc2Nc2ccc(OCc3cccc(F)c3)c(Cl)c2)c1	0.73	-0.41	1.4	0.85	-0.33	3.61	1.41	2.72	5.35	1.98	4.53	-1.76	-0.76	1.24	4.47	2.12	3.22	2.93	3.14	2.14
O=C(Nc1n[nH]c2cc(-c3ccc(F)cc3)ccc12)C1CC1	1.03	3.64	11	1.08	7.73	2.57	2.75	3.8	14.7	2.61	14.9	-2.89	2.09	0.01	1.78	2.97	3.68	1.79	4.65	1.72
Nc1nc(-c2ccc(F)cc2)c(-c2ccc3ncccc3n2)s1	6.28	8.98	37.4	3.54	19.8	3.22	5.03	12.1	20.8	11	19.6	4.79	13.9	4.95	11	6.33	25.3	4.29	5.05	3.56
COc1ccc2[nH]c3c4[nH]c5ccc(OC)cc5c4c4c(c3c2c1)C(=O)NC4=O	4.44	10.1	43.1	2.55	26.1	6.81	29	1.75	6.24	3.92	14.7	5.17	20.7	4.28	22.8	4.65	21.7	3.5	5.44	4.93
CN1CCC(n2cnc(-c3ccc(F)cc3)c2-c2ccnc(N)n2)CC1	1.25	1.69	6.19	0.68	2.08	2.29	12.5	1.36	7.39	1.11	8.08	3.64	24.8	1.91	16.7	2.6	11.3	0.3	2.71	3.88
CCn1c(-c2nonc2N)nc2c(C#CC(C)(C)O)ncc(OC3CCNCC3)c21	0.2	1.61	-0.11	0.14	1.34	2.3	3.89	12.3	48.9	10	51.8	0.21	4.91	1.04	2.64	4.13	6.93	4.51	7.43	4.27
N#Cc1c(NC(=O)c2ccc(F)cc2)sc2c1CCCC2	0.61	0.28	3.62	-0.66	1.05	-0.13	0.26	0.69	2.28	-0.51	3.45	-1.95	-1.66	-1.19	-0.61	2.17	2.49	0.39	1.25	-1.04
COc1ccc2c(-c3ccnc(Nc4cccc(OC(F)(F)F)c4)n3)cnn2n1	52.8	16	60.8	32.6	77.2	4.32	16	28.1	81.1	21.2	73.2	84.8	91.7	51.3	83	1.35	11.4	2.96	7.52	5.36
CCN1CCC(CC(=O)Nc2n[nH]c3nnc(-c4cccc(F)c4F)cc23)CC1	2.16	10.4	53.1	7.85	46.9	1.7	5.64	88.8	93.9	85	94.4	-3.8	8.59	0.11	3	2.02	-0.48	4.04	2.72	3.44
CC(=O)NCc1cccc(C#Cc2cncnc2Nc2ccc(OCc3cccc(F)c3)c(Cl)c2)c1	0.27	1.8	6.71	0.66	1.17	1.17	-0.66	3.24	8.35	2.82	7.42	-1.17	0.08	-1.54	2.87	0.88	0.54	0.71	1.78	-0.54
NS(=O)(=O)c1ccc(N/N=C2\C(=O)Nc3ccc4ncccc4c32)cc1	15	18.6	61.6	13	54.8	6.76	35.7	55.3	80.9	53.5	80.2	19.7	64.7	6.71	40	6.07	33.7	14.9	55.5	6.45
Nc1ncc(-c2cccc(S(N)(=O)=O)c2)c2scc(-c3ccc(F)c(Cl)c3)c12	0.34	2.01	3.66	-0.65	0.74	3.42	2.46	3.06	4.87	2.78	3.65	0.64	3.02	1.4	4.49	2.92	20.5	6.27	7.98	3.4
COc1ccc(-c2oc3ncnc(N)c3c2-c2ccc(NC(=O)Nc3cc(C(F)(F)F)ccc3F)cc2)cc1	4.8	0.67	2.07	-0.07	2.26	1.92	5.52	3.93	17.3	3.17	15.2	13.5	62	68.7	88.8	7.38	19.9	7.13	6.23	3.48
COC(=O)Nc1nc2ccc(Oc3ccc(NC(=O)Nc4cccc(Cl)c4)cc3)cc2[nH]1	-1.09	-1.75	-2.75	-1.02	-0.33	1.12	-2.41	3.91	3.54	2.92	4.55	-1.97	-0.94	2.35	14.8	1.98	5.76	1.02	1.55	-0.95
CCn1cc(-c2ccnc3[nH]ccc23)c(-c2cccc(NC(=O)Nc3ccc(OCc4ccccc4)cc3)c2)n1	-1.48	-3.22	-2.65	-1.6	-0.5	-0.82	-4.73	2.29	3.64	1.77	3.94	-3.5	-1.09	-1.8	-0.81	0.84	1.92	1.51	0.25	1.98
Cc1ccc2c(-c3ccnc(Nc4ccccc4)n3)c(-c3ccc(F)cc3)nn2n1	1.61	0.7	5.42	1	3.35	3.2	2.94	9.81	44.8	22.4	66.7	-0.41	7.55	2.12	4.2	44	81.2	4.23	10.5	3.56
